Results taken from PubChem BioAssay AID862 (The Scripps Research Institute Molecular Screening Center, 2007).
Out of some 190,000 compounds screened, about 1,700 (0.89%) were called active.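 How the source made its calls: active means inhibition above the mean inhibition across all screened compounds plus 3 SD (cut at about 44% in these data); inactive means the rest.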 The entries come from a sample that favours actives as a whole.

experiment: blockers of STAT3 transcriptional signaling – U3A cells, luciferase, luminescence, MLSCN library, primary screen (AID 862); conditions: IL-6 STAT3-luciferase reporter, at 5.5 µM, active compounds read high, host cell line lacks STAT1;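 further: 0% = DMSO only wells and 100% = 100 µM nifuroxazide control wells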

| SMILES | inhibition |
| --- | --- |
| CCCCOc1ccc(-c2nnc(-c3ccco3)o2)cc1 | 51.7% (active) |
| CC(=O)Nc1cccc(C(=O)Nc2nc(C)cs2)c1 | 10.2% (inactive) |
| S=C(NN=C1CCN(Cc2ccccc2)CC1)NC1CCCCC1 | -0.1% (inactive) |
| CC1(C)C2CC=C(/C=N/NC(=O)c3ccc(Cl)cc3)C1C2 (stereo not given) | -5.9% (inactive) |
| CCOC(=O)N1CCC(NC(=O)C(NS(=O)(=O)c2ccc3c(c2)CCN3C(=O)CC)C(C)C)CC1 (stereo not given) | 8.6% (inactive) |
| Cc1cccc(-n2c(Cc3cc(=O)[nH]c(=O)[nH]3)nnc2SCC(=O)Nc2cccc(C(F)(F)F)c2)c1 | 2% (inactive) |
| Cc1cccc(C)c1NC(=O)C1(N(C(=O)c2ccccn2)c2ccc(O)cc2)CCCCC1 | 0.2% (inactive) |
| Cc1ccc(N2C(=O)SC(N(CC(=O)O)c3ccc(C)cc3)C2=O)cc1 (stereo not given) | 0.7% (inactive) |
| COc1ccc(C(=O)/C=C/Nc2ccccn2)cc1 | 97.2% (active) |
| O=C(COC(=O)c1ccc(O)cc1)Nc1nccs1 | -5.6% (inactive) |
| Cn1c(CN2CCOCC2)nc2cc(NC(=O)c3ccc(Cl)cc3)ccc21 | 66.2% (active) |
| CC(C)Cn1c(N)c(C(=O)NCc2cccs2)c2nc3ccccc3nc21 | -8.7% (inactive) |
| Cn1nnnc1SCC(=O)Nc1nc2ccccc2s1 | -2.9% (inactive) |
| O=C(Nc1ccn(Cc2ccccc2)n1)c1cccc(F)c1 | 12.5% (inactive) |
| CCCn1nc(C(=O)Nc2ccc3nc(C)sc3c2)c2ccccc2c1=O | 0.8% (inactive) |
| Cc1cccc(NC(=S)NC23CN4CN(CN(C4)C2)C3)c1 | 4.5% (inactive) |
| Cc1ccc2nc(-c3ccc(NC(=O)c4cccnc4)cc3)oc2c1 | 67.9% (active) |
| O=C(Nc1ccn(Cc2ccc(F)cc2)n1)c1ccncc1 | 22.9% (inactive) |
| COc1ccc(N=Cc2c(O)[nH]c3ccccc23)cc1OC | 40.4% (inactive) |
| O=C(Nc1ccn(Cc2ccccc2)n1)c1n[nH]c([N+](=O)[O-])c1Cl | 53.5% (active) |
| O=c1cc(CSc2ccc(Cl)cc2)nc(N2CCOCC2)[nH]1 | -7.4% (inactive) |
| Cn1c(-c2ccco2)nc2cc3ccccc3cc21 | 79.1% (active) |
| COc1ccc(-c2nn(C)c(=O)c3ccccc23)cc1NC(=O)COc1ccccc1 | 38.1% (inactive) |
| COc1ccc(-c2noc(-c3cccc(OC)c3OC)n2)cc1OC | 9.5% (inactive) |
| Cn1cc([N+](=O)[O-])c(C(=O)Nc2cnn(Cc3ccc(F)cc3)c2)n1 | 36.8% (inactive) |
| c1ccc(Nc2nc(-c3ccncc3)cs2)nc1 | 9.9% (inactive) |
| COC(=O)c1c(NC(=O)CCCC(=O)O)sc2c1CCCCC2 | 22.2% (inactive) |

| SMILES | inhibition |
| --- | --- |
| c1ccc2c(CSCc3nc4ccccc4[nH]3)cccc2c1 | 4.1% (inactive) |
| Cn1c(SCC(=O)Nc2ccc(Br)cc2F)nnc1-c1ccco1 | 7.9% (inactive) |
| CCOc1ccc(NS(=O)(=O)c2ccc(C)c(C(N)=O)c2)cc1 | 20.3% (inactive) |
| O=C(NCCCn1ccnc1)C(=O)c1cn(CC(=O)N2CCCCCC2)c2ccccc12 | 6.5% (inactive) |
| COc1cc(NS(=O)(=O)c2ccc(NC(C)=O)cc2)cc(OC)c1 | 38% (inactive) |
| COc1ccc(N2C(=O)C(O)C2c2ccc(C)cc2)cc1 (stereo not given) | -18.4% (inactive) |
| O=C(NC1(C(F)(F)F)NC(=O)N(C2CCCCC2)C1=O)c1ccco1 (stereo not given) | 12.1% (inactive) |
| Fc1ccc2[nH]c3c(N4CCN(Cc5ccc6c(c5)OCO6)CC4)ncnc3c2c1 | 65.5% (active) |
| Nc1ccc(Nc2ccccc2)cc1 | 18.1% (inactive) |
| Cc1ccc(CNC(=O)c2cccnc2Cl)cc1 | 3.5% (inactive) |
| c1c2c(cc3sc(N4CCCCC4)nc13)OCCO2 | 89.7% (active) |
| O=C1CCCc2c1nc(-c1cccc(Cl)c1)n2O | -13.1% (inactive) |
| Cc1ccc2nc(-c3ccc(NC(=O)CN(C)S(=O)(=O)c4ccccc4)cc3)sc2c1 | 49.8% (active) |
| Cc1ccc(N/C=C/C(=O)c2ccccc2)cc1C | 52.2% (active) |
| Cc1csc(=NC(=O)c2ccccc2)n1CCO | 0.5% (inactive) |
| CCOc1ncccc1C(=O)OCc1cn2cc(Cl)ccc2n1 | 12.3% (inactive) |
| CCCc1cc(=O)[nH]c(SCC(=O)c2cc(C)n(CCC)c2C)n1 | 10.6% (inactive) |
| CC[C@H]1CN2CCc3cc(OC)c(OC)cc3[C@@H]2C[C@@H]1C[C@H]1NCCc2cc(OC)c(OC)cc21 | 101% (active) |
| CCOc1ccc(C(CC(=O)O)n2cnnn2)cc1OC (stereo not given) | 17.4% (inactive) |
| CC1=CC=CN2C1=NC(=O)CC2(C)C(=O)N(CC(=O)NC1CCCC1)c1ccccc1C (stereo not given) | 4.4% (inactive) |
| Cc1ccc(CCCOC(=O)C[N+]2(C)CCCC2)cc1 | -9.5% (inactive) |
| O=c1[nH]c(CCl)nc2cc(-c3ccc(Cl)cc3)sc12 | 51.2% (active) |
| COc1ccc(/C=C/C(=O)OCC(=O)NCc2cccs2)cc1OC | -9.7% (inactive) |
| Cc1ccc2cc3cc(C(=O)N4CCCCCC4)oc3nc2c1 | 48.7% (active) |
| Cc1cccc(C(=O)N2CCCN(C(=O)c3cccc(C)c3)CC2)c1 | 3.3% (inactive) |
| CCCCSc1nnc(-c2ccc(C)cc2)o1 | 28.9% (inactive) |
| O=C(Nc1nc(-c2ccncc2)cs1)C1COc2ccccc2O1 (stereo not given) | 22.6% (inactive) |

| SMILES | inhibition |
| --- | --- |
| COC(=O)c1sc(NC(=O)c2ccc(OC)cc2OC)nc1C | 86% (active) |
| CN(/C(=N/S(=O)(=O)c1cccs1)c1ccccc1)c1ccc(O)cc1 | -3.2% (inactive) |
| O=C(Nc1ccccc1)c1ccc2c(c1)OCO2 | 18.6% (inactive) |
| Cc1cc(C(=O)CSc2nc(N)cc(=O)[nH]2)c(C)n1CCc1ccc(Cl)cc1 | 43.7% (active) |
| CN(c1ccc(OCC(=O)OCC(=O)Nc2cccc([N+](=O)[O-])c2)cc1)S(=O)(=O)c1ccc(F)cc1 | 5.5% (inactive) |
| CCOC(=O)/C(=N\Nc1ccccc1Cl)N(C)C1CCS(=O)(=O)C1 (stereo not given) | 5.4% (inactive) |
| CCn1c(/C=C/c2ccc([N+](=O)[O-])o2)nc2ccccc2c1=O | 25.7% (inactive) |
| Cc1cc(C)nc(SC2CCCCC2NS(=O)(=O)c2ccc(Cl)cc2)n1 (stereo not given) | -5.1% (inactive) |
| Nc1ncc(-c2cc3ccccc3oc2=O)s1 | 14.8% (inactive) |
| Cc1cc(C(=O)NNC(=O)c2cccc(S(=O)(=O)N3CCOCC3)c2)c2ccccc2n1 | 10% (inactive) |
| O=C(Nc1cccc(S(=O)(=O)Nc2ccc(Cl)cc2)c1)c1ccc2c(c1)OCCO2 | 44.7% (active) |
| Cc1cc(=O)[nH]c(N/N=C/c2c(C)nn(-c3ccccc3Cl)c2Cl)n1 | 7.1% (inactive) |
| O=C(Nc1ccc2c(c1)OCCO2)c1ccc(Cl)c(S(=O)(=O)N2CCCCC2)c1 | 25.5% (inactive) |
| O=C(O)CCC(=O)Nc1nc2ccc([N+](=O)[O-])cc2s1 | 13.9% (inactive) |
| CC1CC(C)CN(CCC(=O)Nc2ccc3c(c2)CCC3)C1 (stereo not given) | 3.9% (inactive) |
| Cc1ccc(CC2CC(=O)N(c3nc(C)cc(C)n3)C2=O)cc1 (stereo not given) | -0.9% (inactive) |
| Cc1nc(CNS(=O)(=O)c2cccnc2)cs1 | 5.7% (inactive) |
| COc1ccc(C2=Nc3cc(C)ccc3OC2)cc1 | 66.7% (active) |
| COC(=O)c1sc(NC(=O)c2csc3c2CCCC3)nc1C | -15.5% (inactive) |
| Cc1ccccc1CSCCNC(=O)c1ccc(Cl)c(S(=O)(=O)N2CCOCC2)c1 | 4.2% (inactive) |
| O=C(O)c1cccc(NC(=S)N/N=C/c2c[nH]c3ccccc23)c1 | 73.2% (active) |
| O=C(c1cc(-c2cccs2)on1)N1CCCCC1 | 24.7% (inactive) |
| CCN1CCN(CC(=O)c2cc(OC)c(OC)c(OC)c2)CC1 | 11.2% (inactive) |
| Cc1ccc(Cn2ccc(NC(=O)c3cc(C(C)C)on3)n2)cc1 | 15.3% (inactive) |
| COc1ccc(OCC(=O)Nc2nnc(-c3ccco3)s2)cc1 | -12.3% (inactive) |
| COC(=O)c1sc2[nH]c(=S)n(N)c(=O)c2c1C | 8.3% (inactive) |
| Fc1ccc(CNCc2ccc(Br)cc2)cc1 | 19.2% (inactive) |

| SMILES | inhibition |
| --- | --- |
| Cc1ccc(S(=O)(=O)N2CCN(CC(=O)N/N=C/c3cc([N+](=O)[O-])ccc3Cl)CC2)cc1 | -9.8% (inactive) |
| Cc1ccc(NC(=O)Cn2nc(C)c3ccccc3c2=O)c(C)c1 | 9.7% (inactive) |
| CCc1ccc(CN(C)Cc2nc(Cc3ccccc3)no2)nc1 | -2.9% (inactive) |
| CCN(CCn1cccn1)Cc1nc(-c2ccc(C(=O)OC)cc2)no1 | 7.7% (inactive) |
| CC(C)CNC(=O)C(=O)NCc1ccccc1 | -0.6% (inactive) |
| O=c1oc(/C=C/c2ccccc2)nc2ccccc12 | 44.2% (active) |
| O=C(Nc1ccccc1C(=O)N1CCOCC1)c1ccc(CSc2ccccc2)cc1 | 24% (inactive) |
| Cc1ccc(-c2cn3cc(C)ccc3n2)cc1 | 103% (active) |
| Cc1cc(N2CCN(Cc3ccc4c(c3)OCO4)CC2)n2ncnc2n1 | -1.7% (inactive) |
| CCCCCC(=O)Nc1ccc2oc(-c3ccncc3)nc2c1 | 21.8% (inactive) |
| Cc1csc(=Nc2ccccc2)n1CCO | 5.8% (inactive) |
| O=C(C/C(=N\NC(=O)c1ccccc1Br)C(F)(F)F)c1cccs1 | -8.2% (inactive) |
| Nc1ccc(-c2nnc(-c3ccc(-c4ccccc4)cc3)o2)cc1 | -2.7% (inactive) |
| Cc1cc(-c2nnc(CCC(=O)NC(c3ccccc3)c3ccccc3)o2)no1 | 9.8% (inactive) |
| O=C1CCCN1CCCNc1ncnc2c1[nH]c1ccccc12 | -56.6% (inactive) |
| COc1ccccc1C(=O)Nc1ccc(OCc2nnc3c4ccccc4c(C)nn23)cc1 | 21.6% (inactive) |
| Cc1cccc(C(=O)Nc2ccccc2C(=O)NCc2cccnc2)c1 | 10.3% (inactive) |
| O=C(O)CSCC(=O)Nc1ccc(C(F)(F)F)cc1 | 6.5% (inactive) |
| COc1ccc2oc(C)c(NC(C)=O)c2c1 | 4.1% (inactive) |
| CCOC(=O)NN1C(=O)c2ccccc2NC1c1cccc(O)c1 (stereo not given) | -10% (inactive) |
| Cc1ccc(-n2ncc3c(N4CCN(c5ccc(F)cc5)CC4)ncnc32)c(C)c1 | 69.6% (active) |
| COc1cccc(CNC(=O)CCC2CCCN(Cc3ccc(OC(F)F)cc3)C2)c1 (stereo not given) | 13.3% (inactive) |
| CS(=O)(=O)N(Cc1ccccc1Cl)c1ccc(C(=O)NCc2cccnc2)cc1 | -0.3% (inactive) |
| O=C(Nc1ccc(Cl)cn1)c1ccc2c(c1)OCCO2 | 70.2% (active) |
